# Columns and labels:
# Assay in all cases: PBM binding z-score (relative to random genomic background probes); higher = stronger binding; sequences stand for … in GC…GCGATTGACAGCGTAGAATGAAGG
# [1] = test system: FXR:RXRa (NR concentration 270 nM, RXRa partner concentration 90 nM)
# How it was run: (§1)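 On custom Agilent 4×180K arrays, double-stranded probes with 34-nt variable regions carried direct-repeat seeds, single-nucleotide variants, half-site ablations or random human genomic background. Ligand-free nuclear receptor dimers were applied for 1 h, and binding was read with antibodies against each partner (one per run). Binding z-scores come from regression-normalized fluorescence, with the random background probes as reference.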
# [2] = test system: LXRa:RXRa (NR concentration 270 nM, RXRa partner concentration 90 nM)
# How it was run: as §1
# [3] = test system: LXRa homodimer (NR concentration 270 nM)
# How it was run: as §1
# [4] = test system: LXRb:RXRa (NR concentration 270 nM, RXRa partner concentration 90 nM)
# How it was run: as §1
# [5] = test system: LXRb homodimer (NR concentration 270 nM)
# How it was run: as §1
# [6] = test system: PPARa:RXRa (NR concentration 270 nM, RXRa partner concentration 90 nM)
# How it was run: as §1
# [7] = test system: PPARg:RXRa (NR concentration 180 nM, RXRa partner concentration 90 nM)
# How it was run: as §1
# [8] = test system: PPARg:RXRa 270nM:90nM, anti-RXR (NR concentration 270 nM, RXRa partner concentration 90 nM)
# How it was run: as §1
# [9] = test system: PPARg:RXRa 30nM:10nM, anti-RXR (NR concentration 30 nM, RXRa partner concentration 10 nM)
# How it was run: as §1
# [10] = test system: PPARg:RXRa 90nM:30nM, anti-RXR (NR concentration 90 nM, RXRa partner concentration 30 nM)
# How it was run: as §1
# [11] = test system: PPARg:RXRa DBDmut IVT, anti-RXR (DBD mutation: RXRa K156A/R161A, NR concentration 270 nM, RXRa partner concentration 90 nM)
# How it was run: as §1
# [12] = test system: PPARg:RXRa IVT, anti-PPARg (NR concentration 270 nM, RXRa partner concentration 90 nM)
# How it was run: as §1
# [13] = test system: PPARg DBDmut:RXRa IVT, anti-PPARg (DBD mutation: PPARg1 K132A/R137A, NR concentration 270 nM, RXRa partner concentration 90 nM)
# How it was run: as §1
# [14] = test system: PPARg DBDmut IVT, anti-PPARg (DBD mutation: PPARg1 K132A/R137A, NR concentration 270 nM)
# How it was run: as §1
# [15] = test system: PPARg homodimer (NR concentration 180 nM)
# How it was run: as §1
# [16] = test system: PXR:RXRa (NR concentration 270 nM, RXRa partner concentration 90 nM)
# How it was run: as §1
# [17] = test system: PXR homodimer (NR concentration 270 nM)
# How it was run: as §1
# [18] = test system: RARa:RXR (NR concentration 270 nM, RXRa partner concentration 90 nM)
# How it was run: as §1
# [19] = test system: RARa homodimer (NR concentration 270 nM)
# How it was run: as §1
# [20] = test system: RARb:RXRa (NR concentration 270 nM, RXRa partner concentration 90 nM)
# How it was run: as §1
Sequence,PBM binding z-score [1],PBM binding z-score [2],PBM binding z-score [3],PBM binding z-score [4],PBM binding z-score [5],PBM binding z-score [6],PBM binding z-score [7],PBM binding z-score [8],PBM binding z-score [9],PBM binding z-score [10],PBM binding z-score [11],PBM binding z-score [12],PBM binding z-score [13],PBM binding z-score [14],PBM binding z-score [15],PBM binding z-score [16],PBM binding z-score [17],PBM binding z-score [18],PBM binding z-score [19],PBM binding z-score [20]
ATATGTAGGTTATCGGGTCATTTAGTTTGCGCAT,3.57,3.18,2.41,3.28,1.19,4.9,7.59,6.1,3.69,5.91,7.62,7.25,1.55,1.71,3.3,3.33,4.87,3.6,1.47,2.56
ATCTCTAGGTCACCAAGTTCAGTGAATGCCGAAC,4.67,5.17,4.93,3.52,2.23,4.74,7.04,6.1,3.59,5.18,7.23,7.06,2.4,2.04,3.74,5.68,11.1,3.92,2.64,4.82
TCTCGGAGGGCACGAAAGGTCAGAGCTCGACATC,4.52,6.49,2.82,4.29,-0.405,4.24,2.69,3.93,2.36,3.06,1.78,2.45,-0.111,-0.16,3,5.57,0.576,5.45,0.74,4.79
AGGATGAGGTTATACGTAGATCAGGGAAGAAAGT,2.42,1.94,0.445,2.03,0.715,2.62,1.16,1.11,0.501,0.724,0.241,0.698,1.41,0.577,1.34,1.6,1.47,1.71,1.01,1.77
TCTCGTAGATCAACAGGAGGTTAAGAAAGATCGA,0.345,1.09,-0.171,1,-0.667,1.13,-0.29,1.7,2.94,2.36,1.41,0.00538,0.397,-0.0394,0.0333,0.901,-0.13,1.21,0.12,0.48
ACAGACAGGTGATGAAGGCAACTCAGGCTATCAT,-0.379,-0.449,-0.41,-0.706,-0.333,-0.357,0.764,-0.331,-0.116,-0.446,-0.272,-0.316,0.175,-1.07,-0.119,-0.469,-0.142,0.0224,0.0844,0.0179
TGAATGAGGTTATAAGTTCAGGGAACGTTGCAAA,2.81,2.69,0.29,1.88,-0.136,3.66,2.09,3.38,1.55,2.71,1.14,1.78,0.562,0.599,1.97,3.24,1.46,3.81,0.0281,2.87
GGAAAGAGGGCATTCGAGTTGATAGCATGGCGAT,1.74,2.82,0.148,1.13,0.213,1.92,0.905,1.19,0.366,0.958,2.82,1.52,0.272,0.297,0.828,4.41,1.31,1.75,0.298,2.24
ACAAGTTGGTCAGCTGAGGTCACACACAATTCGG,3.12,3.24,2.34,3.77,0.506,3.78,2.28,2.38,0.435,1.74,1.87,2.89,0.789,1.03,2.69,5.44,2,4.44,1.01,3.65
CGAACTAGGTCATCCAGGAAAGTGAATACATTGA,4.43,2.64,0.469,2.15,0.453,5.01,7.91,6.29,4.25,5.91,8.18,8.5,3.43,1.05,1.98,1.58,0.128,2.49,0.697,3.96
TTAGCAAGGTGAGCTGAGGTCGTTGATCCAACTC,0.796,1.32,-0.635,0.393,-0.992,1.72,-0.0318,0.607,-0.48,0.182,0.492,1.3,-0.527,-1.48,-0.0688,4.92,0.566,2.28,-1.15,1.59
CTCGAAAGGTCGGTTGAGGAGAGTATACGGATAA,1.93,1.38,-0.296,1.13,0.0344,2.25,0.367,1.09,0.298,0.525,-0.459,0.102,1.01,-0.0822,0.421,1.09,0.356,2.15,-0.00538,2.87
GCTGCGAGGTCAGGTTGGTCAGCTAACGGGTACG,5.45,3.46,0.305,2.93,0.482,4.38,2.49,2.99,0.517,1.75,1.82,2.38,-0.42,-0.641,2.28,3.29,0.452,3.39,0.367,4.51
TCATATAGGTAAAAGGGGAAAGTCGGTGTGGTAA,1.2,0.984,0.33,1.32,0.445,3.75,6.27,6.98,6.37,7.9,4.82,3.69,1.31,1.21,1.73,0.624,0.862,1.17,2.27,0.958
CCTCGGAGGACAGAAGGTCAGAGCAGTCCGCTTT,1.47,1.7,0.116,1.25,-0.798,2.04,0.114,0.948,-0.57,0.201,0.416,0.276,-1.6,-1.82,1.18,2.83,-0.373,2.41,0.42,3.25

# Reference: the supplement of paper PMC6555819
